# PAFAH2 inh – PAFAH2 enzyme inhibitors, primary screen, biochemical, fluorescence polarization, human. inhibition, % at 3.39 µM. 340,000 tested, 0.99% active. Platelet-activating factor acetylhydrolase 2, cytoplasmic (Homo sapiens), Q99487. AID 492956, 2010. recombinant PAFAH2, FP-rhodamine activity probe;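 active = inhibition above the mean over all tested compounds plus 3 SD, cut at about 30% in these data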;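 also: inhibitors block probe labeling of enzyme so polarization drops; 0% = enzyme with DMSO and 100% = wells lacking PAFAH2 protein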
# PAFAH1B3 FP inh – PAFAH1B3 enzyme inhibitors, primary screen, biochemical, fluorescence polarization, human; Platelet-activating factor acetylhydrolase IB subunit alpha1 (Homo sapiens), Q15102; recombinant PAFAH1B3, FP-rhodamine probe; inhibition, % at 3.39 µM; 340,000 tested, 0.28% active;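 active = inhibition above the screen-wide average of all tested compounds plus 3 SD, cut at about 25% in these data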;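 also: 0% = enzyme with DMSO only and 100% = wells lacking PAFAH1B3 protein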
# TCR-CD3 inh – inhibitors of human TCR-CD3 interaction, primary screen, biochemical, fluorescence, TAMRA-labeled TCR probe | inhibition, % at 9.4 µM | 360,000 tested, 0.37% active | T-cell receptor (TCR); in the data active = inhibition above about 19%;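 also: recombinant mutant TCR 2C K166C tagged with TAMRA read by polarization; 0% = receptor in buffer alone and 100% = receptor with positive control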
# PAFAH1B2 inh – PAFAH1B2 enzyme inhibitors, primary screen, biochemical, fluorescence polarization, human. recombinant PAFAH1B2, FP-rhodamine activity probe. inhibition, % at 3.39 µM. 340,000 tested, 1.2% active. AID 492953, 2010;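 active = inhibition above the mean of all tested compounds plus 3 SD, cut at about 24% in these data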;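 also: 0% = enzyme with DMSO and 100% = wells lacking PAFAH1B2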
# pPAFAH inh – pPAFAH enzyme inhibitors, primary screen, biochemical, fluorescence polarization, human; recombinant pPAFAH, FP-rhodamine probe fluorescence polarization; inhibition, % at 3.39 µM; Platelet-activating factor acetylhydrolase (Homo sapiens), Q13093; 330,000 tested, 1.5% active;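 active = inhibition above the mean inhibition across the screen plus 3 SD, cut at about 25% in these data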;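 also: inhibitors block binding of the rhodamine activity-based probe so polarization drops; 0% = enzyme with DMSO and 100% = wells lacking pPAFAH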
# Target sequence (Q13093 whole entry, looked up): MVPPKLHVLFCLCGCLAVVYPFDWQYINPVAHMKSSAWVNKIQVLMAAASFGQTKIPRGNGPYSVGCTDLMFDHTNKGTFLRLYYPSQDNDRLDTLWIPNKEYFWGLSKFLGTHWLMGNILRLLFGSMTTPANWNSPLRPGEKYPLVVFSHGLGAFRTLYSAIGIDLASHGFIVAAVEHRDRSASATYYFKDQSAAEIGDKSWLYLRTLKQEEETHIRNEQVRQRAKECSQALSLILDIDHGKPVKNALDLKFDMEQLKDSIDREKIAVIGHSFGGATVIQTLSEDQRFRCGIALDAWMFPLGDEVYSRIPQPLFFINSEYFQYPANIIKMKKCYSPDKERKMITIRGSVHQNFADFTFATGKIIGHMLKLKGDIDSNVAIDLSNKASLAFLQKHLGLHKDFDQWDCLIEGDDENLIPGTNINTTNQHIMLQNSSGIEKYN
# pPAFAH confirm – pPAFAH (PLA2G7) enzyme inhibitors, confirmation, biochemical, fluorescence polarization, human; shares compounds with pPAFAH inh; recombinant pPAFAH, FP-Rh probe fluorescence polarization; inhibition, % at 3.39 µM; 2,300 tested, 72% active; AID 463230, 2010;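 active = mean inhibition of the triplicate above the hit cutoff set for the earlier primary screen, cut at about 25% in these data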;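 also: 0% = enzyme with DMSO and 100% = wells lacking pPAFAH enzyme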
# Starred values were filed as active, the others as inactive; nt = no result given. Hits are enriched below; roughly 2.7% of the tested compounds scored in any of these assays.
SMILES,PAFAH2 inh,PAFAH1B3 FP inh,TCR-CD3 inh,PAFAH1B2 inh,pPAFAH inh,pPAFAH confirm
O=C(Nc1ccc(Br)c2ccccc12)c1ccc2ccccc2c1O,48*,22,-2,18,36*,52*
COc1ccccc1-n1c(SCC(=O)N2CCOCC2)nc(O)c(Cc2ccccc2)c1=O,10,-4,6,-1,8,nt
Cc1cc(Cl)ccc1OCC(=O)N/N=C/c1ccncc1,-12,6,-8,1,1,nt
Cc1ccc(-c2nn(-c3ccccc3)cc2C2CC(c3cccs3)=NN2C(=O)CCCC(=O)O)cc1 (stereo unspecified),1,5,-3,8,40*,5
CCOC(=O)Cc1cc(=O)n2[nH]c(-c3ccccc3)c(-c3ccccc3)c2n1,-4,-18,-7,-5,43*,19
O=C1/C(=C/c2ccco2)Oc2c1ccc(O)c2CN1CCCCC1,10,17,-1,4,37*,8
Cc1nn(-c2ccc(Br)cc2)c(=O)c2ccccc12,3,5,1,1,51*,3
O=S(=O)(N[C@H](CO)Cc1ccccc1)c1ccc(Br)cc1F,-2,2,1,6,2,nt
Cc1ccc(SCCNC(=O)c2ccc(C)c([N+](=O)[O-])c2)cc1,1,5,1,22,5,nt
Cc1ccc(S(=O)(=O)N2[C@@H](c3ccc(C(C)(C)C)cc3)C(C(=O)O)=CC[C@H]2c2ccc3c(c2)OCO3)cc1,10,4,-2,92*,58*,17
CCOC(=O)c1c(N)sc(=S)c2c1CCC2,28,18,13,5,49*,16
CCOc1ncccc1C(=O)Nc1cc(S(=O)(=O)N2CCOCC2)ccc1OCC(F)(F)F,1,-8,-11,1,7,nt
Cc1ccc(C)c(S(=O)(=O)Nc2ccc(-n3cnnn3)cc2)c1,2,3,nt,10,1,nt
O=C(O)c1ccc(N/N=C/c2cn(Cc3ccccc3F)c3ccccc23)cc1,10,14,1,8,46*,63*
Cn1cccc1/C=N/N1CCN(Cc2cccc3ccccc23)CC1,13,-2,3,-1,46*,3
CCCC(C)C(=O)NC1CCCCN(C)C1=O (stereo unspecified),nt,nt,-3,nt,nt,nt
Cc1cc(Br)c(S(=O)(=O)NCc2cccnc2)cc1C,-12,13,-2,8,49*,5
Cc1cc(C(=O)OCC(=O)Nc2cccc(S(N)(=O)=O)c2)c(C)o1,28,4,-9,4,5,nt
COc1ccc(C(=O)Nc2ccc(S(=O)(=O)N3CCCCC3)cc2)cc1OC,4,1,9,0,1,nt
COc1cc(OC)c(OC)cc1/C=C1\Oc2cc(OCC(=O)N3Cc4ccccc4C[C@H]3C(=O)O)ccc2C1=O,-10,6,nt,4,37*,44*
CC(C)N=c1scc(-c2ccco2)n1/N=C/c1ccc(O)c(O)c1,4,6,-2,1,64*,69*
O=C(O)c1ccc(Nc2ncc([N+](=O)[O-])cc2[N+](=O)[O-])cc1,nt,nt,5,nt,6,nt
O=C(Nc1ccc(S(=O)(=O)Nc2nccs2)cc1)c1ccc(=O)[nH]c1,10,30*,18,12,39*,5
CCOc1ccc(C=NNc2ccc(S(=O)(=O)Nc3ccccc3C(=O)O)cc2[N+](=O)[O-])cc1,21,25,nt,18,57*,86*
CCCCC(=O)NC(c1cccs1)c1cc(Cl)c2cccnc2c1O (stereo unspecified),17,13,-4,6,45*,32*
SMILES,PAFAH2 inh,PAFAH1B3 FP inh,TCR-CD3 inh,PAFAH1B2 inh,pPAFAH inh,pPAFAH confirm
CCN(CC)C(=O)c1ncn2c1c(=O)[nH]c1ccccc12,nt,nt,-3,nt,nt,nt
CC(C)C(C)NC(=O)COC(=O)C1CCN(S(=O)(=O)c2ccc3c(c2)OCCO3)CC1 (stereo unspecified),9,0,0,4,38*,11
O=C(Oc1nsnc1N1CCOCC1)N1CCCCC1,8,7,1,-2,57*,50*
COc1cccc(NS(=O)(=O)c2ccc3c(c2)C2C=CCC2C(c2ccc(C(=O)O)cc2)N3)c1 (stereo unspecified),68*,40*,13,36*,61*,61*
Nc1cc(C(=O)O)c(N)c2c1C(=O)c1ccccc1C2=O,66*,73*,nt,56*,74*,54*
COc1cc(-c2nc(-c3cccnc3)no2)cc(OC)c1OC,3,7,8,7,40*,2
Cc1ccc(S(=O)(=O)N2CCOCC2)cc1NC(=O)COC(=O)c1cccnc1Cl,16,-1,-4,5,9,nt
Cc1cccc(N2CCN(C(=O)c3ccc(CS(=O)Cc4cccc(Cl)c4)o3)CC2)c1C (stereo unspecified),7,8,-2,2,43*,19
COc1cc(N2C(=O)NC3CC2(C)Oc2ccccc23)cc(OC)c1OC (stereo unspecified),-5,9,-4,4,35*,2
N#Cc1ccc(Nc2nc(-c3ccc(O)cc3O)cs2)cc1C(F)(F)F,9,26*,nt,11,35*,27*
COCCNC(=O)/C(C#N)=C/c1cc(C)n(-c2ccc(C)cc2)c1C,8,7,5,1,55*,52*
CCC(=O)N1CCC1(C)C(=O)Nc1cnc2ccccc2c1 (stereo unspecified),nt,nt,-6,nt,nt,nt
COc1cc(C(=O)NCc2nnc(SCC(=O)N3CCCCCC3)o2)cc(OC)c1OC,0,6,-6,5,-2,nt
CCSC1=N/C(=C\c2ccc3c(c2)OCO3)C(=O)S1,17,-5,7,0,-3,nt
CCCc1cc(=O)oc2cc(OC3CCCCC3=O)ccc12 (stereo unspecified),3,10,10,7,nt,nt
C/C(CC(=O)Nc1ccc2ccccc2c1)=N\NC(=O)c1ccc(O)c(O)c1,14,12,19,5,54*,55*
CN(C)C1(CN=Cc2cc(Cl)cc([N+](=O)[O-])c2O)CCCCC1,34*,5,-7,8,42*,28*
O=C(Nc1cccc(C(F)(F)F)c1)c1ccc2nc(-c3ccco3)c(-c3ccco3)nc2c1,31*,29*,-7,15,70*,77*
CC(NC(=O)Cc1ccc([N+](=O)[O-])cc1)c1ccc2c(c1)OCO2 (stereo unspecified),0,2,6,6,6,nt

# Bioassay records (PubChem)
